The sequences below were run against T1, ETS1 (UniProt P14921) (assay: ETS1 binding intensity (PBM fluorescence) in presence of RUNX1, normalised to ETS1-only experiment (arbitrary fluorescence units); higher = stronger binding). Details: ETS1 concentration 1 nM; RUNX1 concentration 25 nM.
T1 sequence: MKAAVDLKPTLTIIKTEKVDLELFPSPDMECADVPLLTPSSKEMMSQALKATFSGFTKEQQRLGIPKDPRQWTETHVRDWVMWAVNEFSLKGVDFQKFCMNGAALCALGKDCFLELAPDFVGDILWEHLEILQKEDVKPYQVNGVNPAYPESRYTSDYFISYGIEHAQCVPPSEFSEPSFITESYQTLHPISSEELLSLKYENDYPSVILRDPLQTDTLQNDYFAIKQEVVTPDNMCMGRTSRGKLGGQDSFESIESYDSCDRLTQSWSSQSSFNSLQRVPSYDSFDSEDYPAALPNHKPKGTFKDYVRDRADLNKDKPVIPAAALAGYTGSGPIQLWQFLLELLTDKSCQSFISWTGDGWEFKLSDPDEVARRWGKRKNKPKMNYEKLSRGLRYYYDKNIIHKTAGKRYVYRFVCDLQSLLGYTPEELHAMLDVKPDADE

| Sequence | ETS1 binding intensity |
| --- | --- |
| GGACTGCGTTTCCGGACACTGCGGGTGCCGGTAGCC | 1680 |
| GAAGCCCAACAGGATGCCGAGTAACCACCCACTGAA | 1120 |
| TTCAGGTGACTTCCGGCCGGACCGCTGAGGACGCGG | 9520 |
| AAAGGCGGAAGGGGGGCAGGGAACCCACAAAACAGA | 610 |
| AAACAGGAAATCACAGCAGCGTTGCGGAGTGGAGCA | 1110 |
| CTTGCCACACTTCCTCTTGTTTTGAACCACTATATT | 641 |
| ACCAACCGGAAGTGATCGTGTTGTGGCCGAAGGAGG | 18100 |
| CGGTGGCTTCCGGCCCATGGCGGTGGTTGGTGACTC | 953 |
| CTGACAGTTACTTCCTGTCTTTGTGGGCGATTGTGA | 4620 |
| GAGGCAGGCGGATGTCAGTGTGGTTAGAGCACAGTG | 3310 |
| GGCTCGGCAAACATCCGGCTCCGCGGTGGAACGGGA | 1910 |
| GATGCTTGTTCAGGATGCGGTTTCTTGCAGCAAGTT | 2380 |
| CCATTCACGGGCTTCCGCGGTGTCCCCACCCCCTAA | 760 |
| TCCCCACATCCTTTAAAACGATGAGATAACCACATG | 636 |
| AGGCCGCTTCCTCCCACATGAAACCGCAGGCTTCGG | 1590 |
| AACAGTCACATCCGGGGCCGAGAGGAACCGCGAACG | 2080 |
| GGCTGGCCTAGGAACTTCCGCCACAAGTCCCGCCCC | 2220 |
| CCGGGTAGGATCCGGTTGCCTTTCTGCGGTGGAGGA | 798 |
| CCTCCCGACCGGAAGCCCCGCCACAGAGCGGGTTGT | 8570 |
| AGCTGAGAGCCTGCCGGAAGCCACAGCTTCTTCTCG | 5670 |
| ACCGGGTGCTGAGGAGGAAGTGGTTGCTATAACCCC | 3420 |
